Out of some 310,000 compounds screened, about 2,600 (0.84%) were called active.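 How the source made its calls: active means B-score over 3 SD under the library average, and starting fluorescence ratio not unusually high; inactive means the rest.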 The list comes from a sample in which actives are over-represented; it also holds similar structures and randomly drawn compounds.

High affinity choline transporter 1 (Homo sapiens), sequence (Q9GZV3 whole entry, looked up): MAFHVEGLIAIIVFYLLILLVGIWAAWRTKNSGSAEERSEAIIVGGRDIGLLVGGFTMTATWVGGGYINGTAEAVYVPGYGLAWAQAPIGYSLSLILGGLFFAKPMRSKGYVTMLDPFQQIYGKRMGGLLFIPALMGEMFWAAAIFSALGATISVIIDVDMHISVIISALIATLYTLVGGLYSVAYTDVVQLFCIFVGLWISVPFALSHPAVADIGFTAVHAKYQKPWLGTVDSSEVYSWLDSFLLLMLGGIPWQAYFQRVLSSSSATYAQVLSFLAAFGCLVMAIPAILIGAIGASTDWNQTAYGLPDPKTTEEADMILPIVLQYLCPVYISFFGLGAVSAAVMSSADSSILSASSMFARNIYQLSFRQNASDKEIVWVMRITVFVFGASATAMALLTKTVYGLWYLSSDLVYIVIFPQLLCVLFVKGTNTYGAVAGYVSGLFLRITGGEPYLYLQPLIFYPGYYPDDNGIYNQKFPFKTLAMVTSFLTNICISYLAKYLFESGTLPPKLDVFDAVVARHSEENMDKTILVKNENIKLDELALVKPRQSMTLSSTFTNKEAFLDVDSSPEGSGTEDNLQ

This assay has as its target High affinity choline transporter 1 (Homo sapiens) (UniProt Q9GZV3). Briefly: inhibits the human high affinity choline transporter (AID 488975).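 On B-score: choline stimulus applied at its EC90 after an EC20 pre-addition; B-score computed on integrated fluorescence ratio after choline addition.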 As to conditions: CHT-expressing cells, membrane potential dye, choline response, at 10 µM; stronger effect = lower value.
With `CCOCCn1[nH]c2ccccc2c1=O`, the B-score entry is “inactive”.
The result for `COc1ccccc1CCNC(=O)C(=O)NCCC1CCCCN1S(=O)(=O)c1cccs1` (stereo unspecified) reads “inactive”; that for `CNC(=O)NC(=O)C(C)N1CCN(C/C=C/c2ccccc2)CC1` (stereo unspecified), -6.91 (active).
As for `Cc1ccc(S(=O)(=O)N2CCN(C(=O)Cc3sc(C)nc3-c3ccc(F)cc3)CC2)c(C)c1`, the B-score entry is “inactive”.
`COc1ccc(N2C(=O)CNC2=S)cc1`: the B-score was -7.99 (active).
The result for `Cc1[nH]c2ccccc2c1C(=O)CN1CCCC(C)C1` (stereo unspecified) reads -6.04 (active).
On to `N=c1c2c(-c3ccccc3)c(-c3ccccc3)n(Cc3ccccc3)c2ncn1CCCO`, for which the B-score was -9.35 (active).
Regarding `O=C(NCc1cccs1)C1CCN(S(=O)(=O)c2ccc(Cl)cc2)CC1`, the B-score result was “inactive”.
Consider `N#CCN(C(=O)COC(=O)C1CC2CCCC(C1)C2=O)c1ccccc1` (stereo unspecified), for which the B-score result is “inactive”.
With `C/C(=N/NC(=O)c1cc(Cl)ccc1O)C12CC3CC(CC(C3)C1)C2` the figure was -7.51 (active); with `COc1ccc2c(c1)O/C(=C\c1ccccc1O)C2=O`, “inactive”.
As to `CCN(C(=O)CSc1ncn[nH]1)c1cccc2ccccc12`, the B-score entry is “inactive”.
The result for `C=CCNc1cnn(-c2ccc(C)cc2)c(=O)c1Cl` reads “inactive”; that for `NC(=O)c1ccsc1NC(=O)COC(=O)Cc1n[nH]c(=O)c2ccccc12`, “inactive”.
With `O=S(=O)(Nc1ccc(Cl)cn1)c1cnc(Cl)c(Br)c1` the figure was -8.67 (active); with `Cc1sc2nc(CSCC(=O)NC3CCCCC3)[nH]c(=O)c2c1C`, “inactive”.
The result for `Cc1cccc(C)c1NC(=O)c1ccc(CN2CCc3ccccc3C2)cc1` reads -5.84 (active); that for `Cc1ccc(S(=O)(=O)NCCC(=O)NC2CCN(Cc3ccccc3)CC2)cc1`, “inactive”.
`Cc1ccc(NC(=O)COc2coc(CN3CCc4ccccc4C3)cc2=O)cc1Cl`: the B-score result is “inactive”.
With `CN(C)c1ccc(Nc2c3c4c(cccc4n(C)c2=O)C(=O)c2ccccc2-3)cc1` the figure was -9.73 (active); with `COc1ccc(CNC(=O)c2ccc3oc(C(C)C)nc3c2)cc1`, “inactive”.
With `COc1ccccc1NC(=O)Nc1nc(CC(=O)Nc2ccccc2F)cs1` the entry was “inactive”; with `CN(CC(=O)Nc1cccc(F)c1)C(=O)C1=COCCO1`, “inactive”; with `CC(OC(=O)CCCOc1ccccc1)C(=O)Nc1ccc(Cl)cn1` (stereo unspecified), “inactive”.
The result for `CCOc1ccc(NS(=O)(=O)c2ccc(C(=O)NC3CCN(Cc4ccccc4)CC3)cc2)cc1` reads “inactive”; that for `CCN(CC(=O)Nc1c(F)cccc1F)C(=O)C1CCC1`, “inactive”.
In the case of `CCCNC(=O)CCn1cc(-c2ccc(OC)cc2)nc1CCN`, the B-score entry was “inactive”.
With `CC(C)Oc1ccc(CCC(=O)NNC(=S)NCc2ccccc2)cc1` the entry was “inactive”; with `COc1ccc(-c2nn(-c3ccccc3)cc2/C=C\C(=O)N2CCOCC2)cc1[N+](=O)[O-]`, “inactive”.
With `CCc1ccccc1N1CN(Cc2ccco2)CNC1=S` the figure was -5.54 (active); with `O=C(O)C1C2C=CC(C2)C1C(=O)NCc1ccccc1` (stereo unspecified), “inactive”; with `COC(=O)[C@]1(C)N[C@H](c2ccc(-c3ccc(Cl)c(Cl)c3)cc2)[C@@H]2C(=O)N(C)C(=O)[C@@H]21`, “inactive”.
The result for `COc1cc(C(=O)NCC(=O)NCCSc2ccc(Br)cc2)cc(OC)c1OC` reads “inactive”; that for `CC1CC(C)CN(S(=O)(=O)c2ccc(C(=O)NN3CCOCC3)cc2)C1` (stereo unspecified), “inactive”.
As for `O=C(CCCCO)c1ccc(O)c(Cl)c1`, the B-score result is “inactive”.
As for `O=S(=O)(Cc1cc(Sc2ccccc2)nc(-c2ccccc2)n1)c1ccccc1`, the B-score result was “inactive”.
The result for `COc1ccc(C(=O)NNC(=S)NC(=O)c2ccccc2)cc1` reads -5.26 (active); that for `CCOc1ccc(S(=O)(=O)Nc2ccc(C(=O)NCCCN3CCCC3=O)cc2)cc1`, “inactive”; that for `COc1cc(N)c(Cl)cc1C(=O)OCC(=O)c1ccc2c(c1)NC(=O)CO2`, “inactive”.
With `CCOC(=O)c1cc(NC(=O)c2cccnc2)ccn1` the entry was “inactive”; with `CCCCCn1c(=O)c(C(=O)OCC)c(Cl)c2ccccc21`, -5.74 (active).
Consider `CCOC(=O)C(Cc1ccccc1)NC(=O)CCC(=O)c1ccc(OC)cc1` (stereo unspecified), for which the B-score entry was “inactive”.
With `CC(C)CN(C(=O)c1ccc2c(c1)OCO2)C1CCS(=O)(=O)C1` (stereo unspecified), the B-score entry was “inactive”.
For the molecule `CCCn1c(C)cc(/C=C(\C#N)C(=O)OCC(=O)N(C)c2c(N)n(Cc3ccccc3)c(=O)[nH]c2=O)c1C`, the B-score entry was “inactive”.
With `Cc1nc2ccccc2c(=O)n1-c1ccc(NS(=O)(=O)c2ccc(F)cc2F)cc1` the entry was “inactive”.
The result for `COc1ccccc1/C=N/Nc1nc(C)c(C(C)=O)s1` reads “inactive”; that for `O=C(O)/C=C/c1cn(-c2ccccc2)nc1-c1cccs1`, “inactive”; that for `CCNC(=O)CC1C(=O)N(c2ccc(F)cc2)C(=O)N1Cc1cccs1` (stereo unspecified), “inactive”.
With `O=C(NCCCc1ccccc1)C(=O)c1c[nH]c2ccccc12`, the B-score entry is “inactive”.
With `Nc1nnc(SCn2nnc3ccccc3c2=O)s1` the entry was “inactive”; with `CCN(CC)Cc1c(C(=O)N/N=C/c2cccc(OCc3ccc(F)cc3)c2)nnn1-c1nonc1N`, -5.26 (active); with `COC(=O)c1cc2occc2n1Cc1nc(-c2ccccc2C)oc1C`, “inactive”.
With `COCCNC(=O)c1ccc(Cn2c(SCC(=O)NCC3CCCO3)nc3ccc(Br)cc3c2=O)cc1` (stereo unspecified) the entry was “inactive”.
With `O=C(NCc1ccco1)/C(=C/c1ccco1)NC(=O)c1ccccc1` the entry was “inactive”; with `CC1CCN(CCCNC(=O)CN2C(=O)CSc3ccc(S(=O)(=O)N4CCCCC4)cc32)CC1`, -5.37 (active).
On to `Cc1csc(=O)n1CC(=O)OCC(=O)N(CC(C)C)c1c(N)n(Cc2ccccc2)c(=O)[nH]c1=O`, for which the B-score entry is “inactive”.
With `COc1ccc(C(=O)NC(Cc2ccc(OC(=O)c3ccc(OC)cc3)cc2)C(=O)O)cc1` (stereo unspecified) the figure was -5.4 (active); with `CCCCn1c(N)c(N(CC(C)C)C(=O)c2ccc(-n3c(C)ccc3C)cc2)c(=O)[nH]c1=O`, “inactive”; with `C=C(C)CNC(=O)c1ccc(OC2CCN(C(=O)COC)CC2)cc1`, “inactive”.
The result for `Cn1c(=N)n(CC(O)c2ccccc2)c2ccccc21` (stereo unspecified) reads “inactive”.
On to `Cc1ccc(-c2nn(-c3ccccc3)cc2/C=C/C(=O)Nc2cccc(S(N)(=O)=O)c2)cc1`, for which the B-score result is “inactive”.
Take `CC(=O)N1CCN(S(=O)(=O)c2cccc(C(=O)NC3CCC(C)CC3)c2)CC1` (stereo unspecified): the B-score is -4.99 (active).
With `CN(C)CCCN(C(=O)c1ccc(S(=O)(=O)N2CCCCCC2)cc1)c1nc2cc3c(cc2s1)OCCO3` the entry was “inactive”.
For `O=C(Cc1ccc(Br)cc1)NCCc1ccccc1`, the B-score entry was “inactive”.
The result for `O=C(NC1C2CC3CC(C2)CC1C3)c1ccc(N2CCNCC2)c([N+](=O)[O-])c1` (stereo unspecified) reads -5.53 (active); that for `Cc1ccc(-c2cc(=O)[nH]c(NCc3ccccc3)n2)cc1`, “inactive”.
With `O=C(Nc1ccccc1)c1ccco1` the entry was “inactive”; with `Cc1cccc(-c2nc3ccc(C(=O)NCCN4CCN(C)CC4)cc3nc2-c2cccc(C)c2)c1`, -5.67 (active); with `Cc1ccc(C)c(C(=O)N2CCC(n3nccc3NC(=O)C3CC3)CC2)c1`, “inactive”.
The result for `O=S(=O)(c1cccc(-c2nnc3n2CCCCC3)c1)N1CCOCC1` reads “inactive”; that for `Cc1ccccc1OCC(=O)NNC(=O)c1ccc(-n2cncn2)c([N+](=O)[O-])c1`, “inactive”.
Take `O=C(Cn1ncc2c3ccccc3n(Cc3ccccc3)c2c1=O)NCCCN1CCOCC1`: the B-score was -8.06 (active).
Regarding `O=C(Nc1cccc2cccnc12)c1cccc(Cl)c1`, the B-score result is “inactive”.
With `Cc1cc(=O)[nH]c(SCc2cc(Cl)ccc2OC(F)F)n1` the entry was “inactive”; with `Cc1cc(C)c(-c2c(O)c3ccccc3n(C)c2=O)c(C)c1`, “inactive”.
With `CCc1ccc(OC(C)C(=O)Nc2ccc(S(=O)(=O)Nc3cc(C)on3)cc2)cc1` (stereo unspecified), the B-score result is “inactive”.
`COc1ccc(NC(=O)CN(C)C(=O)c2cc(-c3ccc(C)o3)nc3ccccc23)cc1`: the B-score entry was “inactive”.
With `CC(C)Cn1c(CN(Cc2ccccc2)Cc2ccccc2)nc2c1c(=O)n(C)c(=O)n2C`, the B-score result was “inactive”.
The result for `CC(C)CN(C(=O)COC(=O)c1ccc2ccccc2c1)c1c(N)n(Cc2ccccc2)c(=O)[nH]c1=O` reads “inactive”.
The result for `C/C(=N\N=C(N)N)c1ccc(Cl)cc1` reads -9.9 (active).
In the case of `COc1ccccc1C(=O)Nc1ccccc1C(=O)Nc1ccccc1`, the B-score result was “inactive”.
With `CCOC(=O)N1CCN(CC(=O)c2c(C)[nH]c3ccccc23)CC1` the entry was “inactive”; with `O=C(O)CC1=C(Nc2ccccc2)C(=O)N(c2ccccc2)C1c1ccc(Cl)cc1` (stereo unspecified), -9.58 (active); with `Cc1c(Cl)cccc1NC(=O)Nc1ccc(C(=O)N2CCCC2)cc1`, “inactive”.
With `O=C(O)Cc1ccc(NCc2ccccc2Cl)cc1` the entry was “inactive”; with `COC(=O)CN1C(C)=Nc2ccc(Br)cc2C1c1ccccc1` (stereo unspecified), -5.31 (active).
The result for `Cc1ccc(C(=O)CN2C(=O)NC3(CCc4ccccc43)C2=O)c(C)c1` (stereo unspecified) reads “inactive”; that for `O=C(Nc1ncccc1O)c1ccc(S(=O)(=O)N2CCCCCC2)cc1`, “inactive”.
For `CS(=O)(=O)N1CCN(c2ccc(C(=O)NC3C4CC5CC(C4)CC3C5)cc2[N+](=O)[O-])CC1` (stereo unspecified), the B-score result was “inactive”.
For the molecule `CCN(CC)CCC(c1ccc2c(c1)OCO2)c1c(OC)cc(OC)c2c(-c3ccccc3)cc(=O)oc12` (stereo unspecified), the B-score was -6.84 (active).
Consider `Cc1cc(NS(=O)(=O)c2ccc(NC(=O)C(C)Oc3cccc(C)c3C)cc2)nc(C)n1` (stereo unspecified), for which the B-score was -9.11 (active).
With `OCc1ccc(-c2ccccc2)c(-c2ccccc2)c1` the entry was “inactive”.
As for `CC1CCN(C(=O)c2cccc(S(=O)(=O)N3CCCc4ccccc43)c2)CC1`, the B-score entry is “inactive”.
With `CCOC(=O)C1CCN(c2ncnc3c2oc2ccc(Br)cc23)CC1` the entry was “inactive”; with `COc1ccc([C@@H]2[C@@H]3C(=O)N(C(C)(C)C)C(=O)[C@@H]3[C@]3(Cc4ccccc4)C(=O)N(c4cccc(Br)c4)C(=O)N23)cc1`, “inactive”.
With `CC(OC(=O)c1ccc(S(=O)(=O)N2CCOCC2)cc1)c1ccccc1` (stereo unspecified) the entry was “inactive”.

For the origin of these results see PubChem BioAssay AID488975 (Johns Hopkins Ion Channel Center, 2010).
